From PubChem BioAssay AID626 (Vanderbilt High Throughput Screening Facility, 2007) come the findings set out here.

In all, about 64,000 compounds went through this assay and about 1,900 (3%) were called active. Only a selection was taken, and actives are over-represented in it overall. A number with no mark means an inactive call.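 The calls were made as follows: active = fluorescence rise, raw or as B-score row- and column-corrected plate score, outside the 99.7% band of its plate's samples, either direction; inactive = the rest.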

The test system of the assay is Muscarinic acetylcholine receptor M1. Put plainly: direct activation of M1 receptor calcium signal – CHO-M1 cells, Fluo-4 calcium, agonist mode, primary screen (AID 626). The settings on record: Fluo-4 calcium fluorescence, at 10 µM, hits give high values.
For the compound `COc1cccc(N2CC(C(=O)Nc3c(C)cccc3C)CC2=O)c1` (stereo not given), the B-score is -0.0783.
Next, `CC(C)(C)c1ccc(NC(=O)NCc2ccco2)cc1`: 0.39; `CC(=O)c1ccc(-n2nnnc2SCC(=O)N2CCN(C(=O)c3ccco3)CC2)cc1`: 0.19.
`CN1CCN(c2ccc(NC(=O)COc3ccc(Cl)cc3Cl)cc2)CC1`: the B-score was -0.55.
Regarding `CCCOC(=O)Nc1ccccc1C(N)=O`, the B-score was -0.00513.
The value for `O=C(c1cccs1)N1CCN(Cc2ccc3c(c2)OCO3)CC1` was 0.609; that for `COc1ccc(S(=O)(=O)N2CCC(C(=O)N3CCc4ccccc4C3)CC2)cc1OC` was 0.201; that for `Cc1ccc(C(=O)Nc2ccccc2C(=O)NC2CCCCC2)cc1S(=O)(=O)N1CCOCC1` was -0.515.
Regarding `O=C(Nc1ccc(Cl)cc1)c1ccsn1`, the B-score was -0.00233.
The value for `Cc1onc(-c2ccccc2Cl)c1C(=O)NCCn1ccc2ccccc21` was -0.0968.
On to `CC(C)C(NC(=O)OCc1ccccc1)C(=O)OCC(=O)N1C(C)CCCC1C` (stereo not given), for which the B-score was -0.582.
Next, `O=C(Nc1nn(Cc2ccccc2F)cc1Br)c1cccs1`: -0.416.
On to `CCOC(=O)N1CCN(Cc2oc(CO)cc(=O)c2O)CC1`, for which the B-score was 0.262.
`CN1CCCC(OC(=O)COc2ccc(Br)cc2)C1` (stereo not given): the B-score was 2.29.
`COC(=O)c1ccccc1NC(=O)CN(Cc1ccccc1)S(C)(=O)=O`: the B-score was 0.117.
With `CCOc1ccc2nc(N3CCCN(C(=O)Nc4ccccc4C)CC3)c(C#N)cc2c1`, the B-score is 49.3 (active).
For the compound `COc1ccc2nc(N3CCCC(O)C3)c(C#N)cc2c1` (stereo not given), the B-score was 15 (active).
As to `O=C(c1ccco1)N1CCN(CC(=O)N(C2CCCCC2)C2CCS(=O)(=O)C2)CC1` (stereo not given), the B-score was 1.21.
The value for `CCN=C1SC(CC(=O)Nc2ccc(C)cc2)C(=O)N1CC` (stereo not given) was 5.15 (active).
Next, `COc1cc(OC)cc(C(=O)NCCSCc2ccco2)c1`: -0.317; `COc1ccc(NC(C)=O)cc1NC(=O)CN1CCN(C2c3ccccc3-c3ccccc32)CC1`: 0.8.
With `COCCN1C(=O)c2oc3c(C)cc(C)cc3c(=O)c2C1c1cccc(O)c1` (stereo not given), the B-score is 0.00288.
The value for `Cc1nc2cc(S(=O)(=O)C(F)(F)F)ccc2s1` was 0.0196; that for `COc1ccc(C(=O)OCC(=O)c2ccc(C)c(S(=O)(=O)N3CCOCC3)c2)cc1OC` was 11.4 (active); that for `COC(=O)c1ccccc1NC(=O)c1cncc(Br)c1` was 0.529.
The value for `O=C(NCc1cn2ccsc2n1)Nc1cccc(Cl)c1` was -0.0716; that for `CCOc1ccc(CN(Cc2ccco2)C(c2cccs2)c2nnnn2C(C)(C)C)cc1` (stereo not given) was 17.1 (active); that for `Cc1cc(C)c2nc(N3CCCC3)c(C#N)cc2c1` was 0.391.
Next, `CC(C)C1Cc2c(sc3c2c(=O)n(-c2ccccc2)c2nncn32)CO1` (stereo not given): -0.132; `COCCn1c(-c2ccc(OC)c(OC)c2)nc2ccccc21`: 0.157; `CCCC(=O)NC(C)C(c1cccs1)N1CCN(c2ccccc2)CC1` (stereo not given): -0.223.
Turning to `O=C(Nc1cccc(NC(=O)N2CCN(c3ccccc3)CC2)c1)N1CCN(c2ccccc2)CC1`, the B-score was 5.66 (active).
Turning to `CCOC(=O)C1=C(C)NC(=O)N(C(C)=O)C1c1ccc(Cl)cc1` (stereo not given), the B-score is -0.0464.
Next, `CCCCn1c(SCC(=O)NCCc2ccc(OC)c(OC)c2)nc2c1c(=O)n(C)c(=O)n2C`: 0.299; `COc1ccc(C2C(C(=O)N3CCN(c4ccc(OC)cc4)CC3)c3ccccc3C(=O)N2C)cc1` (stereo not given): 4.34 (active); `O=C(Nc1ccncc1)c1cc2ccccc2o1`: -0.306.
On to `O=C(NCc1ccccn1)c1ccc2nc(-c3ccco3)c(-c3ccco3)nc2c1`, for which the B-score is 3.06 (active).
Next, `COCCCNC(=O)c1c(F)c(F)c(F)c(F)c1F`: 0.0183; `CCCn1c(=O)c(-c2ccccc2)c(O)c2ccccc21`: 0.287.
The value for `CCOC(=O)C1CCCN(C(=O)Cn2ncc3c(=O)oc4ccc(C)cc4c32)C1` (stereo not given) was -0.657; that for `CCOc1ccc(Nc2oc(Cc3ccccc3)nc2C#N)cc1` was 0.194.
Next, `CCn1c(Cc2ccccc2)nnc1SCc1nc2ccccc2c(=O)[nH]1`: 0.17.
In the case of `COc1ccc(-c2csc(N3CCN(Cc4ccc5c(c4)OCO5)CC3)n2)cc1`, the B-score is -0.173.
Next, `CCOC(=O)c1c(C2CC2)csc1NC(=O)CSCc1c(C)noc1C`: 0.602.
The value for `CC(=O)OC(C)C[N+](C)(C)C` (stereo not given) was 53.8 (active); that for `CC(=O)Nc1ccc(S(=O)(=O)N2CCN(CCCOc3cc(C)ccc3C)CC2)cc1` was -0.692.
The value for `CCOC(=O)c1sc(NC(=O)C(CC)Sc2nccn2C)nc1C` (stereo not given) was 0.459; that for `CCOc1cc(N2CCOCC2)c(OCC)cc1NC(=O)COc1cccc2cccnc12` was 4.8 (active); that for `CN1CCC2(CC1)NC(=O)NC2=O` was -0.874.
Consider `CCOc1cc(S(=O)(=O)NC2CC(C)(C)NC(C)(C)C2)ccc1F`, for which the B-score was -1.83.
`CCOc1ccc2[nH]c(=O)c(CN(Cc3nnnn3CCc3ccccc3)CC3CCCO3)cc2c1` (stereo not given): the B-score was 1.96.
On to `Cc1nn(C(=O)c2ccoc2C)c(N)c1-c1ccccc1`, for which the B-score was 0.366.
For the compound `Cc1ccc(C(c2sc3nc(C)nn3c2O)N2CCN(c3ccccc3)CC2)cc1` (stereo not given), the B-score is -0.274.
For `CCOP1(=O)C=C(C(C)(C)C)OC1c1ccc(F)cc1` (stereo not given), the B-score was -0.203.
The value for `Cc1ccc(CNC(=O)CN2CCN(Cc3ccc(Cl)cc3)C2=O)cc1` was -0.559; that for `c1ccc2c(c1)OCC(CNc1ncnc3nc[nH]c13)O2` (stereo not given) was 104 (active); that for `O=C(Nc1ccccc1-c1nnn(CC(=O)N2CCN(c3ccccc3)CC2)n1)c1cccs1` was -0.15.
For the compound `CCOc1ccc2[nH]c(=O)c(CN(Cc3nnnn3Cc3ccccc3)CC3CCCO3)cc2c1` (stereo not given), the B-score was 3.01 (active).
With `O=C(O)c1ccc(COc2c(F)c(F)cc(F)c2F)o1`, the B-score is 0.494.
Take `CC(C)(C)NC(=O)c1cc(NC(=O)c2ccco2)cc(NC(=O)c2ccco2)c1`: the B-score was 4.57.
The value for `CCCC(=O)Nc1ccccc1N1CCN(C(=O)c2ccccc2)CC1` was 0.545.
Next, `Cc1ccc(NC(=O)CCN2CCc3ccccc3C2)cc1`: -0.165; `O=C(c1cccc(C(=O)N2CCN(c3ccc(F)cc3)CC2)c1)N1CCN(c2ccc(F)cc2)CC1`: 3.5 (active).
As to `O=C(c1ccccc1)c1ccc(OC(=O)N2CCCC2)cc1`, the B-score was -2.34 (active).
The value for `CCOC(=O)CNC(=O)CN1C(=O)CCSc2ccccc21` was -0.158; that for `O=C(Nc1cc(N2CCOCC2)ncn1)NC1(C(F)(F)F)Oc2ccc(Cl)cc2O1` (stereo not given) was 0.249.
For `CCN1C(=O)CS/C1=N\c1nccs1`, the B-score is 0.514.
Next, `O=C(OCC(=O)c1cccs1)C1=COCCO1`: -0.115.
Next, `CC(C[N+](C)(C)C)OC(N)=O` (stereo not given): 67.7 (active).
For the compound `CCC1=C(C(=O)OC)C(c2cc(OC)ccc2OC)C(C#N)=C(N)O1` (stereo not given), the B-score was -0.762.
On to `CC(=O)Nc1cccc(Oc2cc(C#N)c(C#N)cc2N2CCOCC2)c1`, for which the B-score is 0.0039.
Next, `Cc1ccc(C)n1C(Cc1ccccc1)C(=O)O` (stereo not given): -0.967.
Consider `CN1C(=O)c2ccc(NC(=O)c3c(F)c(F)c(F)c(F)c3F)cc2C1=O`, for which the B-score was 4.34 (active).
The value for `COc1ccc(C)cc1NC(=O)c1[nH]c(C)c(C(C)=O)c1C` was 1.04; that for `COCCOC(=O)C1=C(C)NC(=O)CC1c1cc2c(cc1Br)OCO2` (stereo not given) was 0.114; that for `COc1cccc(-c2nn(C)c3sc(C(=O)N4CCN(c5ccccc5)CC4)cc23)c1` was -0.654.
With `CCOC(=O)C1=C(C)NC(C)=C(C(=O)OCC)C1c1ccccn1`, the B-score is -0.0841.
The value for `COc1ccc(-c2c3c(=O)n(C)c(=O)n(C)c3cn2NC(C)=O)cc1` was 0.218.
On to `CCc1ccc2oc(-c3ccc(N)cc3)nc2c1`, for which the B-score was 0.427.
For `O=C(CN1C(=O)COc2ccccc21)Nc1ccc(F)cc1`, the B-score was 0.887.
Turning to `O=C(Nc1c(-c2ccccc2)nc2c(Br)cc(Br)cn12)c1ccco1`, the B-score was 1.35.
Take `CSCCC(NC(=O)C1CCC(C)CC1)C(=O)NCc1ccco1` (stereo not given): the B-score was -0.577.
The value for `CCOC(=O)c1ccc(NC(=O)Cn2nnc(-c3ccc(C)cc3)n2)cc1` was -0.837; that for `C1=C(CCNc2ncnc3c2cnn3-c2ccccc2)CCCC1` was 0.14.
On to `CCc1nc(Nc2ccc3nccnc3c2)c2oc3ccccc3c2n1`, for which the B-score was 3.77 (active).
As to `O=C(c1ccco1)N1CCN(C(=O)C2CC(c3ccc(Cl)c(Cl)c3)=NO2)CC1` (stereo not given), the B-score was -0.464.
Consider `Cn1c(=O)c2c(ncn2CC(=O)N2CCN(c3ccccc3)CC2)n(C)c1=O`, for which the B-score is 0.437.
The value for `O=C(Nc1ccc(F)cc1)c1cccnc1N1CCOCC1` was 0.0065; that for `Cc1cc(C)c2cc(CN(Cc3cccs3)Cc3nnnn3CC3CCCO3)c(=O)[nH]c2c1` (stereo not given) was -0.2; that for `O=C1c2ccccc2C(Nc2ccc3c(c2)OCCO3)N1Cc1ccco1` (stereo not given) was 0.847.
Consider `CCS(=O)(=O)N1CCCC(C(=O)NCCCN(C)Cc2ccccc2)C1` (stereo not given), for which the B-score was 0.0256.
The value for `CCN(CC)c1ccc2cc(C(=O)O)c(=O)oc2c1` was 17.2 (active); that for `COc1ccc(N2CCN(CCNC(=O)CCN3C(=O)COc4ccccc43)CC2)cc1` was 0.72.
For `Cn1c(=O)c(=O)n(C)c2cc(S(=O)(=O)NCCc3ccccc3)ccc21`, the B-score was 0.704.
Next, `CCOCCCNC(=O)Cc1cc(=O)[nH]c(=O)[nH]1`: -0.622.
The value for `CC1CCN(Cc2nc3c(c(=O)n(C)c(=O)n3C)n2CCc2ccccc2)CC1` was 0.945.
In the case of `Cc1noc(C)c1C(=O)OCC(=O)/C=C1\N(C)c2ccccc2C1(C)C`, the B-score was -1.21.
With `CC1CCCC(C)N1C(=O)CN1CCN(c2nc(-c3ccc(F)cc3)cs2)CC1` (stereo not given), the B-score is 2.64 (active).
Next, `CCc1ccc(Nc2ncc3c(n2)CC(c2ccco2)CC3=O)cc1` (stereo not given): 0.24.
Next, `CCOC(=O)c1sc(NC(=O)CSc2nnc(-c3ccco3)o2)c(C(=O)OCC)c1C`: -0.0997.
